RTF Ca sens inh: cardiac RTF calcium desensitization. P19429+P45379. IANBD-labeled cardiac RTF, Ca2+ fluorescence. inhibition, % at 7.15 µM. 340,000 tested, 0.12% active. AID 493244;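 active means inhibition above the mean inhibition of all tested compounds plus 3 SD, cut at about 17% in these data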;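 further: assay run at fixed EC70 calcium of 1.6 mM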
CRFBP-R2 agonist: CRF-BP/CRF-R2 complex agonism; HEK293 CRF-R2/CRF-BP, calcium dye fluorescence (FLIPR); percent of saturating CRF peptide response; activation, % at 13.2 µM; 350,000 tested, 0.46% active;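 active means activation of at least 50%, plus an integration ratio under a set limit after plate pattern correction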;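 further: plate controls were neutral control wells without compound for no effect and CRF at EC100 for full effect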
C-LANA FP: KSHV C-LANA DNA binding inhibition; 340,000 tested, 0.078% active; MBP-C-LANA/FAM-LBS DNA binding, fluorescence polarization; AID 504423; inhibition, % at 9 µM;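 active means highest replicate inhibition at or above 60% at 9 µM, even if other replicates fall short; inactive means all replicates below 60% inhibition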;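 further: 0% = neutral control wells and 100% = 4 µM acridine orange control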
CRFBP-R2 block: blocks CRF-induced signaling of the CRF-BP/CRF-R2 complex. 350,000 tested, 0.59% active. HEK293 CRF-R2/CRF-BP, CRF-induced calcium fluorescence. inhibition, % at 11.8 µM;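 active means inhibition of the ligand-induced calcium signal above about 50% at the single tested concentration, limit read from the data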
Keap1 Nrf2 FP: disrupts human Keap1 binding to Nrf2 peptide; Q14145; Keap1 Kelch-Nrf2 peptide fluorescence polarization, 1536-well; inhibition, % at 9.4 µM; 340,000 tested, 0.15% active; AID 504523; in the data active means inhibition above about 12%;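 further: human Keap1 Kelch domain with fluorescein labeled Nrf2 9mer peptide probe; 0% = neutral control wells and 100% = peptide positive control; higher means more block of Keap1 binding to Nrf2 peptide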
Target sequence (Q14145 whole entry, looked up, the tested form may be a part): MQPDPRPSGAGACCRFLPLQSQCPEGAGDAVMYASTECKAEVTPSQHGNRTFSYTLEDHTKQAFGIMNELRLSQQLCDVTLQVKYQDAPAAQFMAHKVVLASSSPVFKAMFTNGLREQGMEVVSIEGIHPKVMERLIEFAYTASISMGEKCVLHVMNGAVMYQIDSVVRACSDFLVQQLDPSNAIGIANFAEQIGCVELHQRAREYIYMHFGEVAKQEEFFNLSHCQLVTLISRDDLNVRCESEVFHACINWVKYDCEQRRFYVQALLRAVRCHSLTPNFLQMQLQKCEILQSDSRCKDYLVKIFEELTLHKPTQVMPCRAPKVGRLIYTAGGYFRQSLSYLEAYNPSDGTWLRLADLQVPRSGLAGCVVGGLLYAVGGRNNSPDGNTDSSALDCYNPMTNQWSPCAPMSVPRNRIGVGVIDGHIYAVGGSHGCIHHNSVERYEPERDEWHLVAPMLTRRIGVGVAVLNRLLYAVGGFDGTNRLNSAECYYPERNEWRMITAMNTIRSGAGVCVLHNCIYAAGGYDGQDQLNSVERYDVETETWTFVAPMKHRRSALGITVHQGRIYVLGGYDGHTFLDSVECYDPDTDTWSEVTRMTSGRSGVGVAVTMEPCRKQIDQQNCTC
RTF Ca sens act: increases calcium sensitivity of human cardiac regulated thin filaments | P19429+P45379 | IANBD-labeled TnC RTF fluorescence at EC20 calcium; 0% EC20 calcium, 100% full calcium | activation, % at 7.2 µM | 340,000 tested, 0.24% active;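 active means activation above the mean over all tested compounds plus 3 SD, cut at about 30% in these data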;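 further: rise in fluorescence read as greater calcium sensitivity of cardiac thin filaments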
Active calls of the source: *. The list is not random: actives were taken first. Their share in the collection is about 1.3%.

For Cc1nc2ccccc2c(=O)n1NC(=O)Cc1ccc([N+](=O)[O-])cc1 the results were RTF Ca sens inh -24.4, CRFBP-R2 agonist -5.1, C-LANA FP -1.9, CRFBP-R2 block 4.6, Keap1 Nrf2 FP -3.9 and RTF Ca sens act -9.8.
For CN1C2CCC1CC(OC(c1ccccc1)c1ccccc1)C2 (centres undefined) the results were RTF Ca sens inh -13.0, CRFBP-R2 agonist 2.4, C-LANA FP 0.4, CRFBP-R2 block -17.1, Keap1 Nrf2 FP -5.9 and RTF Ca sens act 8.8.
O=C1c2ccccc2C(=O)N1c1ncc(Cc2ccc(Cl)cc2)s1 was read as RTF Ca sens inh 2.3, CRFBP-R2 agonist 207.6*, C-LANA FP 1.4, CRFBP-R2 block -7.9, Keap1 Nrf2 FP -0.8 and RTF Ca sens act 2.4.
Screening S=C(NCc1ccccn1)Nc1ccccc1 returned RTF Ca sens inh 0.7, CRFBP-R2 agonist -0.3, C-LANA FP 1.1, CRFBP-R2 block 7.9, Keap1 Nrf2 FP -1.1 and RTF Ca sens act -1.7.
Screening O=C(N1CCN(c2ccccc2)CC1)C1(c2cccs2)CCOCC1 returned RTF Ca sens inh -6.8, CRFBP-R2 agonist -0.1, C-LANA FP 0.6, CRFBP-R2 block 10.9, Keap1 Nrf2 FP 0.2 and RTF Ca sens act 3.9.
CCOC(=O)C1CCN(C(=O)c2n[nH]c(=O)c3ccccc23)CC1 was read as RTF Ca sens inh 0.2, CRFBP-R2 agonist -0.8, C-LANA FP -0.4, CRFBP-R2 block 91.5*, Keap1 Nrf2 FP 2.6 and RTF Ca sens act -2.1.
Screening O=c1c2cc(Cl)ccc2nc(-c2ccc(Cl)c(Cl)c2)n1O returned RTF Ca sens inh -1.9, CRFBP-R2 agonist 134.9*, C-LANA FP 1.3, CRFBP-R2 block -51.3, Keap1 Nrf2 FP 1.6 and RTF Ca sens act 0.4.
COC(=O)c1scc(C)c1NC(=O)c1ccccc1F was read as RTF Ca sens inh -4.9, CRFBP-R2 agonist 203.6*, C-LANA FP 0.0, CRFBP-R2 block -179.4, Keap1 Nrf2 FP 1.0 and RTF Ca sens act 1.7.
Screening CCCCCCCC1CC(/C(C)=N/NC(N)=O)OC1=O (centres undefined) returned RTF Ca sens inh -6.0, CRFBP-R2 agonist -1.6, C-LANA FP -1.2, CRFBP-R2 block -15.8, Keap1 Nrf2 FP -2.7 and RTF Ca sens act -3.2.
Screening NS(=O)(=O)c1ccc(NC(=O)CN2CCCC2)cc1 returned RTF Ca sens inh -9.6, CRFBP-R2 agonist 0.9, C-LANA FP -4.1, CRFBP-R2 block -8.8, Keap1 Nrf2 FP 2.7 and RTF Ca sens act 1.4.
For CC[C@@H]1CCCCc2ccccc2[C@H](C(=O)C[C@H](O)CC(C)=O)OC1=O the results were RTF Ca sens inh -0.4, CRFBP-R2 agonist 1.2, C-LANA FP 0.7, CRFBP-R2 block 51.3*, Keap1 Nrf2 FP 2.7 and RTF Ca sens act -2.4.
Screening CCOC(=O)CNc1ccc2c(c1)OCO2 returned RTF Ca sens inh -30.8, CRFBP-R2 agonist 10.3, C-LANA FP 37.9, CRFBP-R2 block 1.5, Keap1 Nrf2 FP 22.1* and RTF Ca sens act 25.4.
For Cc1c(C(=O)N/N=C/c2ccoc2)cccc1[N+](=O)[O-] the results were RTF Ca sens inh -10.8, CRFBP-R2 agonist 2.0, C-LANA FP -1.5, CRFBP-R2 block -8.2, Keap1 Nrf2 FP 1.7 and RTF Ca sens act 5.1.
For CC1(C)CC[C@]2(C(=O)n3ccnc3)CC[C@]3(C)[C@H](C(=O)C=C4[C@@]5(C)C=C(C#N)C(=O)C(C)(C)[C@@H]5CC[C@]43C)[C@@H]2C1 the results were RTF Ca sens inh 9.2, CRFBP-R2 agonist 121.5*, C-LANA FP -1.3, CRFBP-R2 block -97.5, Keap1 Nrf2 FP -0.8 and RTF Ca sens act -2.5.
Screening COc1ccc(C2CC(c3cccs3)=NN2c2ccc(C=O)cc2)cc1 (centres undefined) returned CRFBP-R2 agonist 108.9* and CRFBP-R2 block -126.7.
For O=C(O)CN1C(=O)/C(=C/C=C/c2ccccc2)SC1=S the results were RTF Ca sens inh -5.0, CRFBP-R2 agonist 2.7, C-LANA FP -1.8, CRFBP-R2 block 1.2, Keap1 Nrf2 FP -1.9 and RTF Ca sens act -3.8.
`O=C(CNS(=O)(=O)c1ccc(Br)cc1)NC1CCCC1` gave RTF Ca sens inh -7.8, CRFBP-R2 agonist 2.7, C-LANA FP -0.4, CRFBP-R2 block -7.3, Keap1 Nrf2 FP -7.0 and RTF Ca sens act -0.8.
Screening Cc1cc(C)nc(/N=C(\N)Nc2ccc(S(=O)(=O)O)cc2)n1 returned CRFBP-R2 agonist -1.1, C-LANA FP 2.2, CRFBP-R2 block 0.7 and Keap1 Nrf2 FP -1.9.
For O=C(NC(Cc1ccccc1)c1nc2ccccc2[nH]1)c1ccc(Cl)c([N+](=O)[O-])c1 (centres undefined) the results were RTF Ca sens inh -8.6, CRFBP-R2 agonist 0.3, C-LANA FP 0.9, CRFBP-R2 block 76.2*, Keap1 Nrf2 FP 1.5 and RTF Ca sens act -4.8.
Screening CN1CCC(N(C)C(=O)COc2ccc(S(=O)(=O)N3CCOCC3)cc2)CC1 returned RTF Ca sens inh -4.3, CRFBP-R2 agonist -2.3, C-LANA FP -2.6, CRFBP-R2 block 0.2, Keap1 Nrf2 FP -3.9 and RTF Ca sens act -1.1.
Screening C/C(=C(/NC(=O)c1ccccc1)C(=O)O)c1ccco1 returned RTF Ca sens inh -0.2, CRFBP-R2 agonist -2.0, C-LANA FP -0.1, CRFBP-R2 block 14.8, Keap1 Nrf2 FP -0.2 and RTF Ca sens act 3.6.
O=c1ccn([C@@H]2O[C@H](CNS(=O)(=O)c3csc(-c4ccno4)c3)[C@@H](O)[C@H]2O)c(=O)[nH]1 was read as RTF Ca sens inh -7.6, CRFBP-R2 agonist 2.7, C-LANA FP -1.5, CRFBP-R2 block -25.6, Keap1 Nrf2 FP -1.8 and RTF Ca sens act 2.1.
For CC1=NN(c2ccccc2)C(=O)/C1=C\C=C1/N(C)c2ccccc2C1(C)C the results were RTF Ca sens inh -14.2, CRFBP-R2 agonist 52.1*, C-LANA FP -3.6, CRFBP-R2 block -31.5, Keap1 Nrf2 FP -16.5 and RTF Ca sens act 5.2.
Screening CCCCCn1c(=NC(=O)c2cccnc2)c(C#N)cc2c(=O)n3cccc(C)c3nc21 returned RTF Ca sens inh -6.6, CRFBP-R2 agonist 62.7*, C-LANA FP -0.3, CRFBP-R2 block -22.2, Keap1 Nrf2 FP -1.1 and RTF Ca sens act 7.6.
O=C(CSCc1ccccc1Br)NNC(=S)NCc1ccco1 was read as RTF Ca sens inh -2.8, CRFBP-R2 agonist -1.4, C-LANA FP -1.1, CRFBP-R2 block 77.2*, Keap1 Nrf2 FP 3.9 and RTF Ca sens act -2.9.
Screening N#C/C(=C1\CCCN1)c1nc2ccccc2c(=O)[nH]1 returned RTF Ca sens inh 3.9, CRFBP-R2 agonist -2.4, C-LANA FP 0.8, CRFBP-R2 block 67.7*, Keap1 Nrf2 FP -5.7 and RTF Ca sens act 3.2.

Source: PubChem BioAssay (several laboratories)
